From PubChem BioAssay
Shown are actives, neighbours in structure and some others; about 3.6% of the full set was active somewhere.
Pf apPOL inh = Pf-apPOL DNA polymerase inhibition; Recombinant Pf-apPOL, molecular beacon fluorescence, 1.5 h; inhibition, % at 10 µM; 0.25% of 210,000 active
mHTT-CaM PPI inh = mHTT-calmodulin interaction abrogation. inhibition, % at 15 µM. P42858. 3.6% of 190,000 active. AlphaScreen His-mHTT/GST-CaM binding, luminescence;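 note: 0% = both proteins with DMSO and 100% = one protein alone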
Target sequence (P42858 whole entry, looked up, stated change not applied): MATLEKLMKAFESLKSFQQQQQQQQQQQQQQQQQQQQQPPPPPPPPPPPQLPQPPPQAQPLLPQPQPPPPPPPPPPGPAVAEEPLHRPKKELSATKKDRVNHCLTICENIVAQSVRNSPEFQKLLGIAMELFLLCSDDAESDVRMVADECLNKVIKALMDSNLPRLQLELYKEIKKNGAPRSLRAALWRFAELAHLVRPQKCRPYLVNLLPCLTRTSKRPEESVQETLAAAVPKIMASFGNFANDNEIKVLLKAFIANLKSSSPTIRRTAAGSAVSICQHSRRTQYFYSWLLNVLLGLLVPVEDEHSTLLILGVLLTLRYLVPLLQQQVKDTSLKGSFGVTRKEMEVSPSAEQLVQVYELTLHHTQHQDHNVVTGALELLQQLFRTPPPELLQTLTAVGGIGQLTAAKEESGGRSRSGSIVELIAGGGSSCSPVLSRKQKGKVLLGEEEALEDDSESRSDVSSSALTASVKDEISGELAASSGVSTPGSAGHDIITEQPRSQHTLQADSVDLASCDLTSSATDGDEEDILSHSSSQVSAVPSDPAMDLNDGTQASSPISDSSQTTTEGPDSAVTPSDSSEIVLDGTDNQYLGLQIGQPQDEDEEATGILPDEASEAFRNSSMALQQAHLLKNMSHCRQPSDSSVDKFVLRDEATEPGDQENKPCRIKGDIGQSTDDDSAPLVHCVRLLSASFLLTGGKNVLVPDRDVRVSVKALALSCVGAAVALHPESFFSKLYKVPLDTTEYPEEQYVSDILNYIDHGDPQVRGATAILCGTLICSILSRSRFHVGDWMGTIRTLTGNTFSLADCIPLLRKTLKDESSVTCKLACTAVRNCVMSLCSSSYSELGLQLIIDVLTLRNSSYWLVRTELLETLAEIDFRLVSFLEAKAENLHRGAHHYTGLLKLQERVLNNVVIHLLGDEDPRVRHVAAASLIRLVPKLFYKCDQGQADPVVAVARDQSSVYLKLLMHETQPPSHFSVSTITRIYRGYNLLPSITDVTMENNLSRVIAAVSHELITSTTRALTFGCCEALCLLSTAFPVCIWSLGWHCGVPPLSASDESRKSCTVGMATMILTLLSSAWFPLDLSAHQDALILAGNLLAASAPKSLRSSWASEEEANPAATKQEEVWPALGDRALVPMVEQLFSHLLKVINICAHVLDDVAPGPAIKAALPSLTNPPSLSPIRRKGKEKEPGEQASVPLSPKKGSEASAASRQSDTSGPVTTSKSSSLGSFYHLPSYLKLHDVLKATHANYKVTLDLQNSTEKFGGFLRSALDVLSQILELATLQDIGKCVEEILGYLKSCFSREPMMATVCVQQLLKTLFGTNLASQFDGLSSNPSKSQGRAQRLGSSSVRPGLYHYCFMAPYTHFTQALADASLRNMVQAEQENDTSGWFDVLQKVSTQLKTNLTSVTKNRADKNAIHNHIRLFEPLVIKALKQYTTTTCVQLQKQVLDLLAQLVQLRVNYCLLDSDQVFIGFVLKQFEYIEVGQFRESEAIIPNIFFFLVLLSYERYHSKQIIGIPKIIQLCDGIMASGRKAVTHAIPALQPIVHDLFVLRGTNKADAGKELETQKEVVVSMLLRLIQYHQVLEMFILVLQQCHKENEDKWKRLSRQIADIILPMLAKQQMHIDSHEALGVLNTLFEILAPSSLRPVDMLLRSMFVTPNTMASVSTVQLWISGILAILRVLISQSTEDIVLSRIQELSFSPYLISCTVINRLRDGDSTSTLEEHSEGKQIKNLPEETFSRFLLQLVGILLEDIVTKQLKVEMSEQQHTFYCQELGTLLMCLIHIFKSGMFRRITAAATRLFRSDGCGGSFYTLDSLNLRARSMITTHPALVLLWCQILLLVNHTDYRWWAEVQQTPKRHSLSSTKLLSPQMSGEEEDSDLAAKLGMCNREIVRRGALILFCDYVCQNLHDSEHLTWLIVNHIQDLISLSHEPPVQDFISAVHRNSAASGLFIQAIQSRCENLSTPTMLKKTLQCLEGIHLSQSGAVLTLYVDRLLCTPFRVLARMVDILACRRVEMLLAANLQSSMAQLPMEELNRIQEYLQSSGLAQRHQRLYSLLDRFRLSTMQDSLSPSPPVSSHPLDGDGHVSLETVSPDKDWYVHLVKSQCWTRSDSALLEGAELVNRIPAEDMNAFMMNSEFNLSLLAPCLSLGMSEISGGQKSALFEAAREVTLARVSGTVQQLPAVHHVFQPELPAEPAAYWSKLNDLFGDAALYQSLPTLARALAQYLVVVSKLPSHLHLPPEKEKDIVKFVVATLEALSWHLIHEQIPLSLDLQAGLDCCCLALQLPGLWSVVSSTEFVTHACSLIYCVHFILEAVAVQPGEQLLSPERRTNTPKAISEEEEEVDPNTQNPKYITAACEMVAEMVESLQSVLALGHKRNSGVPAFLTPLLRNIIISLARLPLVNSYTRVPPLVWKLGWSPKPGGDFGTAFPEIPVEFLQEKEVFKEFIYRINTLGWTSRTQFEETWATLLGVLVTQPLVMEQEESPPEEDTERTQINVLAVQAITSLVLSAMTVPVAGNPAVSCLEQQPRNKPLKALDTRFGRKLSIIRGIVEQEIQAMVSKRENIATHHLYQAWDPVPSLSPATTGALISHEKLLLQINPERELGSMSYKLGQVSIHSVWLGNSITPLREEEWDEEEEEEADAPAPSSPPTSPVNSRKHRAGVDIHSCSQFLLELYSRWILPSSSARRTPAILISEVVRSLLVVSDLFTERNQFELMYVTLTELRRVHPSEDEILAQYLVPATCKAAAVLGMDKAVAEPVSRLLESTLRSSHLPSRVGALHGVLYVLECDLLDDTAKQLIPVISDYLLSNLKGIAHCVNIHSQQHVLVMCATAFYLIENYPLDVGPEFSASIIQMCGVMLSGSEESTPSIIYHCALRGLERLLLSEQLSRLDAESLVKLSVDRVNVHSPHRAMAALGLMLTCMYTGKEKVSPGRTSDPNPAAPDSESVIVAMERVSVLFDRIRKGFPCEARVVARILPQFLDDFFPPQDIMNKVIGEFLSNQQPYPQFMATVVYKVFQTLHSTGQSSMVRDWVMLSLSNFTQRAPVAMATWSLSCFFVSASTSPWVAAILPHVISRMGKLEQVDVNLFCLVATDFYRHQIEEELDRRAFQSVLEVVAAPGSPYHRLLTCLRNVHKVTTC
Starred values were filed as active, the others as inactive; i = inactive; / = no result given. Cut-off read from the data, not from the text of the source: active = inhibition above about 50%; inactive = the rest.

SMILES	Pf apPOL inh	mHTT-CaM PPI inh
NCCc1csc2c1CCCC2	/	65*
CCc1ccc(C(=O)CCN(C)C)cc1	-2	2
CC12CN3CC(C)(CN(C1)C3c1ccccn1)C2O (centres undefined)	-15	100*
O=C(Cc1ccc(F)cc1)N1CCN(Cc2nc(-c3cccs3)cs2)CC1	-67	4
Nc1nc2ccccc2c(-c2cccc3ccccc23)c1CN1CC1	/	98*
CCNC1(c2nnnn2-c2cccc(Cl)c2)CCCCC1	-6	-3
COc1ccc2c(c1)C1(CCN(S(=O)(=O)c3ccc4c(c3)OCCO4)C1)C(=O)N2C (centres undefined)	3	-5
O=C1NC(=S)NC(=O)C1=Cc1ccco1	91*	/
OC(CN(Cc1ccccc1)Cc1ccccc1)c1ccc2cc[nH]c2c1 (centres undefined)	3	68*
Cc1nccc2c1[nH]c1ccccc12	11	/
COc1ccccc1CCNCc1ccc2c(c1)OCO2	-10	1
OCCN(CCc1ccccc1)Cc1ccccc1	-6	-14
COCCN1CCC(N2CCCN(C(=O)Cc3cccc(Cl)c3)CC2)C1=O (centres undefined)	0	15
CC(C)c1ccc(C=C2CC3C4CCC5CC(O)CCC5(C)C4CCC3(C)C2=O)cc1 (centres undefined)	4	10
CCN(CC)C(=O)Cn1cc(/C=C2\C(=O)NC(=O)N(c3ccccc3F)C2=O)c2ccccc21	-3	62*
CC12CCC3C(CC4OCC35CCC(O)CC45Br)C1CCC2OC(=O)c1ccccc1 (centres undefined)	-12	/
N#CC1=C(N)C(C#N)(C#N)C(c2ccccc2C(F)(F)F)C2CSCC=C12 (centres undefined)	-3	55*
CC=C1CN2C3CC1C1(C(=O)OC)C2CC2(c4ccccc4NC32)C1O (centres undefined)	-11	/
CCn1cc(C(=O)NCc2ccc3c(c2)OCO3)c2cccnc21	-11	12
CCN1C(=O)NC(=O)/C(=C/c2cn(CC(=O)NCCOC)c3ccccc23)C1=O	-6	5
CCN(CC)C(=O)c1ccc(NC(=O)c2ncn[nH]2)cc1	1	21
O=C(CN1CCN(c2ccc(F)cc2)CC1)Nc1ccc(Cl)cc1C(=O)c1ccccc1	-1	72*
O=C(c1nccs1)C1CCCN1 (centres undefined)	/	98*
C=CCN1C(=O)C2(C(C(=O)OCC)=C(N)Oc3c2oc(CO)cc3=O)c2ccccc21 (centres undefined)	-1	2
CCN(CC)C(=O)c1ccc2c(c1)C1C=CCC1C(c1ccc([N+](=O)[O-])cc1)N2 (centres undefined)	-2	70*
SMILES	Pf apPOL inh	mHTT-CaM PPI inh
CN1CCN(Cc2ccco2)CC1	78*	0
COc1ccccc1N1CCN(C(=O)C(O)(c2ccccc2)c2ccccc2)CC1	-13	82*
NC(N)=NC(N)=N[n+]1cn[nH]c1	/	-4
COc1ccc(OC)c(-n2c(O)c(C=C3C=Nc4ccccc43)c(=O)[nH]c2=O)c1	-2	34
CC1(C)Cc2c(C#N)c(N3CCNCC3)nc(Cc3ccccc3)c2CO1	2	3
Cc1[nH]c2ccccc2c1CCN	1	100*
CCN1C(=O)NC(=O)/C(=C/c2cn(CCOc3ccccc3)c3ccccc23)C1=O	-10	44
Cc1nn(C)c(C)c1CN1CCNCC1	/	-5
CN(C)/C=C/c1c(C=O)c2cc([N+](=O)[O-])ccc2n1Cc1ccccc1	-56	100*
Brc1ccc2c(c1)C1C=CCC1C(c1cccnc1)N2 (centres undefined)	-4	85*
CC(=O)N1CC(=O)Nc2ccc(Br)cc2C1c1ccccc1Cl (centres undefined)	-3	16
COc1ccc2c(c1)C1(CCN(S(=O)(=O)c3cccc(C)c3)C1)C(=O)N2 (centres undefined)	-4	14
Cc1nc(C(=O)NC2CCCCC2)c(C)n1C1CCN(C)CC1	-12	17
Cc1cccc(NC(=O)CN2C(=O)CN=C(c3ccccc3)c3cc(Cl)ccc32)c1C	-20	54*
CCN1C(=O)NC(=O)/C(=C/c2cn(CC(=O)N3CCCCC3)c3ccccc23)C1=O	1	7
Cc1ccc(C=C2CC3C4CCC5CCCCC5(C)C4CCC3(C)C2O)o1 (centres undefined)	-11	1
Brc1cccc(C2CC(c3cccnc3)Nc3nnnn32)c1 (centres undefined)	9	-3
COCCN1CCC(N2CCCN(C(=O)COc3cccc(C)c3)CC2)C1=O (centres undefined)	1	22
Cc1ccc2c(CN3CC4CC(C3)c3cccc(=O)n3C4)cc(=O)oc2c1 (centres undefined)	-1	0
COc1cc2c(cc1OC)-c1c(OC)c(OC)c([N+](=O)[O-])c3c1C(C2)N(C)CC3 (centres undefined)	/	57*
O=C(CN1C(=O)CN=C(c2ccccc2)c2cc(Cl)ccc21)Nc1ccccc1C(F)(F)F	-6	26
O=c1oc2ccccc2c2c1C(c1ccc(O)cc1)c1c(c3ccccc3oc1=O)O2	69*	96*
Cc1cc([N+](=O)[O-])nn1CC(=O)Nc1ccc(Cl)cc1C(=O)c1ccccc1	1	3
O=C1CNC(c2ccccc2Cl)c2cc(Br)ccc2N1 (centres undefined)	-1	61*
COc1cc(OC)c(OC)cc1CNCCc1cccc(Cl)c1	-2	2
SMILES	Pf apPOL inh	mHTT-CaM PPI inh
COc1ccc2c(c1)C1(CCN(S(=O)(=O)c3cc(F)cc(F)c3)C1)C(=O)N2 (centres undefined)	-5	9
O=C1CC(=O)N(c2cccc(Cl)c2Cl)C(=O)N1	-7	3
C#CCOc1c(I)cc(/C=C/[N+](=O)[O-])cc1OC	0	14
CCCCCC(=O)NC(Oc1ccccc1)C(Cl)(Cl)Cl (centres undefined)	-4	81*
O=[N+]([O-])c1ccc(Cl)cc1N/N=C1\CN2CCC1CC2	/	i
O=[N+]([O-])c1ccc(N2CCCCC2)c2nonc12	-122	/
O=[N+]([O-])c1ccc(N2CCOCC2)c2nonc12	-84	/
O=[N+]([O-])c1ccc(NCCNCCOc2nonc2-c2ccccc2)c2ncccc12	2	35
CN1CCc2[nH]c(=S)c(C#N)cc2C1	/	23
Cc1nc2cc(C(=O)N3CCC4(CC3)OCCO4)ccc2n1-c1ccc(Br)cc1	-1	57*
Cc1ccc(CN2CCN(Cc3ccccc3)CC2)cc1	-11	1
CN(C)c1ccc([N+](=O)[O-])c2cccnc12	/	14
CN(Cc1ccccc1)C(=C(Cl)Cl)/C(=C1\NCCN1Cc1ccc(Cl)nc1)[N+](=O)[O-]	-5	65*
CC12CCC(O)CC1CCC1C2CCC2(C)C(O)C(=Cc3ccccc3Cl)CC12 (centres undefined)	4	1
CC(C)S(=O)(=O)c1ccc(CC(=O)N2CCN(Cc3ccsc3)CC2)cc1	-3	-9
